Measured values taken from PubChem BioAssay (NCATS).
Inconclusive results are not listed. Activity calls are given as the source filed them. Unless noted, calls follow the shape of the dose curve; as a rule, active = well fitted curve in the direction sought with a large enough effect; inconclusive = small, poorly fitted or top-dose-only effect, or another doubt; inactive = no such curve, though single readings can be large; an effect the other way counts as inactive or inconclusive.

Tests used:
[1] = molecular target: Luciferin 4-monooxygenase (Photinus pyralis) (UniProt P08659); assay: Biochemical firefly luciferase enzyme assay for NPC (AID 624030);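 also: purified P. pyralis luciferase at 10 nM with luciferin and ATP substrate; nearly all actives have a fitted effect of over 70% in size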
How it was run: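 Counter-screen for direct inhibition of the luciferase enzyme by approved-drug library compounds, run at 10 nM enzyme in 50 mM Tris acetate (final). Luminescence was read within 5 min of enzyme-buffer addition and normalized to PTC124 versus DMSO (0%).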

[2] = S16 Schwann cell viability assay (CellTiter-Glo assay) (AID 624031);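 also: cellular ATP luminescence as a viability measure; nearly all actives have a fitted effect of over 70% in size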
How it was run: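 Native S16 rat Schwann cells in DMEM/10% FBS without phenol red were incubated overnight, then exposed to compounds for 24 h at 37 °C/5% CO2. Viability was read as ATP luminescence (CellTiter-Glo), normalized to no-cell wells and DMSO (0%).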

[3] = S16 Schwann cell PMP22 intronic element beta-lactamase assay (AID 624044; calls by dose curve; also: nearly all actives have a fitted effect of over 15% in size); details: S16 rat Schwann cells, PMP22 element beta-lactamase FRET, 24 h; ratio activity, negative = inhibition: at 38.3 µM (top of the series)
How it was run: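 Beta-lactamase reporter under a PMP22 intronic regulatory element in stable S16 rat Schwann cells; 24 h compound exposure. 460 nm blue signal normalized between DMSO (0%) and potassium clavulanate, with 535 nm FRET tracking viability; curves classed by r2 and response.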

7G8 = assay: qHTS profiling for inhibitors of Plasmodium falciparum proliferation (AID 504749); also: nearly all actives have a fitted effect of over 60% in size; details: P. falciparum in erythrocytes, SYBR Green DNA, 72 h; series mostly up to 28.7 µM
How it was run: (§1)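 Quantitative HTS: compounds pinned into medium, infected erythrocytes added (0.3% parasitemia, 2.5% hematocrit), 72 h culture at 37 C under 5% CO2. Saponin/Triton lysis with SYBR Green I, overnight RT, then fluorescence read.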

ATS95 = assay: as above; details: P. falciparum in erythrocytes, SYBR Green DNA, 72 h; series mostly up to 28.7 µM
How it was run: as §1

CP215 = assay: as above; details: P. falciparum in erythrocytes, SYBR Green DNA, 72 h; series mostly up to 28.7 µM
How it was run: as §1

CP247 = assay: as above; details: P. falciparum in erythrocytes, SYBR Green DNA, 72 h; series mostly up to 28.7 µM
How it was run: as §1

CP260 = assay: as above; details: P. falciparum in erythrocytes, SYBR Green DNA, 72 h; series mostly up to 28.7 µM
How it was run: as §1

CP266 = assay: as above; details: P. falciparum in erythrocytes, SYBR Green DNA, 72 h; series mostly up to 28.7 µM
How it was run: as §1

CP291 = assay: as above; details: P. falciparum in erythrocytes, SYBR Green DNA, 72 h; series mostly up to 28.7 µM
How it was run: as §1

CP297 = assay: as above; details: P. falciparum in erythrocytes, SYBR Green DNA, 72 h; series mostly up to 28.7 µM
How it was run: as §1

CP335 = assay: as above; details: P. falciparum in erythrocytes, SYBR Green DNA, 72 h; series mostly up to 28.7 µM
How it was run: as §1

DIV17 = assay: as above; details: P. falciparum in erythrocytes, SYBR Green DNA, 72 h; series mostly up to 28.7 µM
How it was run: as §1

GB4 = assay: as above; details: P. falciparum in erythrocytes, SYBR Green DNA, 72 h; series mostly up to 28.7 µM
How it was run: as §1

P93_24 = assay: as above; details: P. falciparum in erythrocytes, SYBR Green DNA, 72 h; series mostly up to 28.7 µM
How it was run: as §1

PC15 = assay: as above; details: P. falciparum in erythrocytes, SYBR Green DNA, 72 h; series mostly up to 28.7 µM
How it was run: as §1

PC26 = assay: as above; details: P. falciparum in erythrocytes, SYBR Green DNA, 72 h; series mostly up to 28.7 µM
How it was run: as §1

PC49 = assay: as above; details: P. falciparum in erythrocytes, SYBR Green DNA, 72 h; series mostly up to 28.7 µM
How it was run: as §1

TAB109 = assay: as above; details: P. falciparum in erythrocytes, SYBR Green DNA, 72 h; series mostly up to 28.7 µM
How it was run: as §1

TAB165 = assay: as above; details: P. falciparum in erythrocytes, SYBR Green DNA, 72 h; series mostly up to 28.7 µM
How it was run: as §1

Measured: Potency

Luciferin 4-monooxygenase (Photinus pyralis), sequence (P08659 whole entry, looked up): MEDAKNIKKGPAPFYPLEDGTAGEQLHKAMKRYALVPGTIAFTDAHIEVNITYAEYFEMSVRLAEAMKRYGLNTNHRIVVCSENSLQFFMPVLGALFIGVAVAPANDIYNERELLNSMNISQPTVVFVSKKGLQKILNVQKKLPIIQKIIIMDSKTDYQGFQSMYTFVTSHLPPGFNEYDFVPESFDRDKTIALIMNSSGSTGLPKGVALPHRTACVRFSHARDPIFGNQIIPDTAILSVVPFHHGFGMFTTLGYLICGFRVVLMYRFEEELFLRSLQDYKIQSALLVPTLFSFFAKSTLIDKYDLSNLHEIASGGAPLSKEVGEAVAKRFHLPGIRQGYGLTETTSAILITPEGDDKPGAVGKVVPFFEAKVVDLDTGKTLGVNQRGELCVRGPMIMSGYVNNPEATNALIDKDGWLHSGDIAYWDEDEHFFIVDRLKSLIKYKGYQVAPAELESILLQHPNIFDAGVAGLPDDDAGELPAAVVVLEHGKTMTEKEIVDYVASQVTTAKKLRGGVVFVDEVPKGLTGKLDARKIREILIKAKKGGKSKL

O=C1[C@@H]2C[C@@H]3C[C@H]1C[C@@](O)(C3)C2
inactive: all assays above

CNC(=O)C(N)CSC(C)C1=C(C)c2cc3[n-]c(cc4nc(cc5[n-]c(cc1n2)c(C)c5CCC(=O)O)C(CCC(=O)O)=C4C)c(C)c3C(C)SCC(N)C(=O)NC.[Fe+2] (stereo not drawn)
inactive: all assays above

Cc1ccc(S(=O)(=O)NC(=O)NC(C)Cc2ccccc2)cc1 (stereo not drawn)
not listed: [3]
inactive: all other assays above

COC(c1ccccc1)(c1ccccc1)C(Oc1nc(C)cc(C)n1)C(=O)O (stereo not drawn)
inactive: all assays above

C[S+](C)CC[C@H](N)C(=O)O
not listed: DIV17
inactive: all other assays above
